The panel holds about 83,000 compounds, 20% with a hit somewhere; the sample as a whole holds those more often.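 Cell lines were cultured in 96-well plates, exposed to a single compound concentration, and assessed for percent growth 48 hours later.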 Unmarked numbers belong to inactive results. Active and inactive are the calls of the source. The calls were made as follows: active = growth percent below 10; inactive = the rest.
What was measured:
Assay in all cases: NCI-60 one-dose screen, 48 h (100 = growth as untreated, 0 = no growth, -100 = all killed)
Details in all cases: 10 µM unless noted
EKVX NSCLC = system: EKVX NSCLC
SN12C renal = system: SN12C renal
UO-31 renal = system: UO-31 renal
TK-10 renal = system: TK-10 renal
ACHN renal = system: ACHN renal
CAKI-1 renal = system: CAKI-1 renal
A498 renal = system: A498 renal
CCRF-CEM leukemia = system: CCRF-CEM leukemia
MOLT-4 leukemia = system: MOLT-4 leukemia
SR leukemia = system: SR leukemia

| SMILES | growth (EKVX NSCLC) | growth (SN12C renal) | growth (UO-31 renal) | growth (TK-10 renal) | growth (ACHN renal) | growth (CAKI-1 renal) | growth (A498 renal) | growth (CCRF-CEM leukemia) | growth (MOLT-4 leukemia) | growth (SR leukemia) |
| --- | --- | --- | --- | --- | --- | --- | --- | --- | --- | --- |
| COc1ccc2oc(=O)cc(Cn3cc(Cn4cnc5c4c(=O)n(C)c(=O)n5C)nn3)c2c1 | 103% | 95.9% | 83.3% | 100% | 98.7% | 95.3% | 103% | 106% | 103% | 106% |
| CCn1c(Cc2ccccc2Nc2c(Cl)cccc2Cl)nnc1SCC(=O)NN1C(=O)/C(=C/c2cccc(OC)c2OC)SC1=S | 93.2% | 95% | 77.3% | 108% | 96.9% | 94.1% | 103% | 96.6% | 95.8% | 102% |
| COC(=O)C1=Nc2ccc(F)cc2/C1=C/c1sc(=S)[nH]c1O | 36.8% | 27.3% | 14.7% | 56% | 25.1% | 20% | 25.7% | 11.9% | 13.7% | 22.3% |
| CCN1C(=O)N(CC)C2Nn3c(s/c(=C4\C(=O)N(C(C)C)c5ccccc54)c3=O)=NC21 (stereo not given) | 29.9% | 47.7% | 55.8% | 86.6% | 43.1% | 45.9% | 37.4% | 19.3% | 19.6% | 21.2% |
| O=C(c1nc2ccccc2[nH]1)C1C(c2ccc(F)cc2)C2CC3CCCCC3N2[C@@]12C(=O)Nc1ccc(Cl)cc12 (stereo not given in full) | 39.5% | 52% | 30.9% | 72.9% | 43.1% | 54.8% | 39.8% | 33.3% | 11.4% | 21% |
| CC(C)C[C@H](C(=O)N[C@H](C(N)=O)C(C)C)N1CC=CCN(OCc2ccccc2)S1(=O)=O | 114% [2.5 µM] | 94.9% [2.5 µM] | 83.6% [2.5 µM] | 102% [2.5 µM] | 97.8% [2.5 µM] | 99.4% [2.5 µM] | 108% [2.5 µM] | 92.4% [2.5 µM] | 82.5% [2.5 µM] | 93.4% [2.5 µM] |
| COc1ccc2sc3c(NCCCN)nc4ccccc4c3c(=O)c2c1 | 57.5% | 81.3% | 67.1% | 74.8% | 48.7% | 73% | 49.8% | 0.782% (active) | -17.3% (active) | 2.94% (active) |
| O=C(/C=C/c1ccc(F)cc1)c1ccc(Nc2nc(NCCO)nc(Nc3ccc(Cl)cc3)n2)cc1 | 67.7% | 94% | 70.7% | 93.4% | 70.8% | 73.6% | 70.4% | 60.5% | 57.9% | 25.8% |
| S=C1CCCC(=S)N1 | 106% | 99.3% | 87.8% | 114% | 105% | 93% | 91.3% | 105% | 107% | 114% |
| COc1cc(/C=C2\CN(C)C/C(=C\c3cc(CN4CCCC4)c(O)c(OC)c3)C2=O)cc(CN2CCCC2)c1O | 83.9% | 53.6% | 80.7% | 101% | 79% | 99.6% | 98.2% | 34.1% | 57.6% | 38.7% |
| O=C(NCc1ccccc1)C1CN(c2ccc(Cl)cc2)N(c2ccc(Cl)cc2)C1=O (stereo not given) | 87.8% | 91% | 55.9% | 95.7% | 94.7% | 75.4% | 73.4% | 73.4% | 64.3% | 34.3% |
| COc1cc(C2CC(c3ccc(Nc4nc(NCCO)nc(N5CCOCC5)n4)cc3)=NN2c2cc(Cl)cc(Cl)c2)cc(OC)c1OC (stereo not given) | 55.5% | 65.5% | 42% | 93.3% | 47.6% | 46.4% | 52% | 48% | 33.2% | 23.2% |
| COc1ccc(N)c(-c2cc3c(c4c2[nH]c2ccc(OC)cc24)CCCC3)c1 | 72.5% | 87.8% | 57.6% | 114% | 89.4% | 67.1% | 88.8% | 55.4% | 68.8% | 79.1% |
| CCN1C(=O)N(CC)C2C1NC(=S)N2/N=C/C=C/c1ccccc1OC (stereo not given) | 30.9% | 26% | 46.3% | 55.2% | 22.9% | 28.4% | -4.32% (active) | 13.8% | 15.7% | 12% |
| COc1ccc(C2C3=C(COC3=O)N(CCO)c3cc4c(cc32)CCC4)cc1 (stereo not given) | 66.7% | 95.1% | 75.7% | 77.9% | 67.7% | 48% | 73.2% | 64.3% | 45.4% | 35.8% |
| Cc1nc(Nc2ccccn2)sc1C(=O)/C=C/c1ccc(Cl)cc1 | 27.8% | 32% | 28.6% | 61.5% | 23.2% | 27.9% | 6.49% (active) | 17.1% | 17.2% | 15.6% |
| CCOC(=O)c1sc(-c2ccc(OS(=O)(=O)c3cccs3)c(C=O)c2)nc1C | 33.6% | 1.55% (active) | -4.34% (active) | 12.2% | 0.377% (active) | 2.41% (active) | 31.4% | 7.57% (active) | -7.85% (active) | 3.44% (active) |
| CNCCNc1nc2ccccc2c2c(=O)c3cc(OC)ccc3sc12 | 59.2% | 66.3% | 41.1% | -15.1% (active) | 35.4% | 48% | 45.7% | 2.47% (active) | -28.8% (active) | 5.19% (active) |
| COC(=O)/C(CCC=C(C)C)=C1\[C@@H](OC(C)=O)C[C@@]2(C)[C@H]1C[C@@H](O)[C@H]1[C@@]3(C)CC[C@H](NCCCNCCCCNCCCN)[C@@H](C)[C@@H]3CC[C@@]12C | 66.2% | 38.2% | 51.7% | 69.4% | 42.4% | 61.9% | 69.1% | 70.6% | 65.4% | 42.3% |
| CC1(O)COCCCCOc2c(CN)cccc2NC(=O)c2nc(cnc2N)-c2ccc(cc2)S(=O)(=O)C(C)(C)C1 (stereo not given) | -58% (active) | -81.1% (active) | -97.5% (active) | -36.2% (active) | -99.2% (active) | 39.4% | -34.4% (active) | 5.36% (active) | -15.6% (active) | 8.92% (active) |
| O=C(/C=C/c1cccc(Cl)c1)OCc1ccc2cc1OCC#C/C=C\C#CCO2 | 115% | 95.7% | 80.2% | 122% | 99.4% | 101% | 76.7% | 84% | 73.2% | 63% |
| O=C1/C(=C/c2cccc(O)c2)COc2ccc(O)cc21 | 93.9% | 73.8% | 79.6% | 130% | 67.3% | 95.3% | 117% | 8.33% (active) | 33.3% | 10.5% |
| COc1ccc(CCN2C(=O)CCSC2=S)cc1OC | 97.4% | 92.3% | 79.2% | 61.4% | 102% | 95.2% | 99.3% | 73.6% | 100% | 33.2% |
| O=C(O)c1cn(C2CC2)c2cc(N3CCN(C(=O)C[n+]4ccccc4)CC3)c(F)cc2c1=O | 94.4% | 97.5% | 88.1% | 99.3% | 103% | 94.3% | 87.6% | 97.4% | 104% | 107% |
